For 21 compounds, outcome and AC50 results are on record in PubChem BioAssay (EPA / NIEHS).

The structures appear in SMILES notation. Inconclusive results are not listed. The source made the active and inactive calls. How the source made its calls, unless noted: active means hit-call score of the fitted dose curve at least 0.9, where 1 is the maximum; inconclusive means response in the unintended direction; inactive means score below 0.9.

Read-out in experiment [1]: Intercellular Adhesion Molecule 1 (ICAM1), ICAM1 (gene 3383)
The experiment can be described thus: BSK_3C_ICAM1: BioMAP Diversity Plus: 3C Assay for Intercellular Adhesion Molecule 1 (ICAM1) Biomarker Activity (AID 2283003; active means hit-call score of the fitted dose curve at least 0.9, where 1 is the maximum; inactive means score below 0.9). The following applies: primary human endothelial cells (HUVEC); actives raise or lower the signal. The method, boiled down: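 ELISA readout of ICAM1 in human umbilical vein endothelial cells in the 3C system, taken 24 h post-dose. Gain or loss of signal versus DMSO was fitted in both directions, with SRB total-protein staining run in parallel.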

Experiment [2] concerns the target Retinoic acid receptor alpha (Homo sapiens) (UniProt P10276). Nature of the experiment: ATG_RARa_TRANS: Attagene TRANS-FACTORIAL HepG2 Assay for human Retinoic Acid Receptor alpha (RARa) (AID 2283005). The method, boiled down: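 HepG2 transiently transfected with multiplex GAL4-UAS reporter units including a human RARa–GAL4 chimera; 24 h compound exposure. Reporter mRNA quantified by RT-PCR, 6-FAM labeling and capillary electrophoresis; gain of signal versus DMSO.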

The nature of experiment [3]: BSK_3C_Proliferation: Cell Proliferation Assessment in the BioMAP Diversity Plus: 3C Assay (AID 2283006; active means hit-call score of the fitted dose curve at least 0.9, where 1 is the maximum; inactive means score below 0.9;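 on AC50: potency may reflect either rise or fall in cell number versus DMSO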). Particulars: primary human endothelial cells (HUVEC). The method, boiled down: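 Proliferation as total protein: sulforhodamine B (0.1%) stain of TCA-fixed subconfluent human umbilical vein endothelial cells, absorbance 560 nm, 48 h after dosing. Activity fitted in both directions against DMSO baseline.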

The target of experiment [4] is Retinoic acid receptor RXR-alpha (Homo sapiens) (UniProt P19793). The experiment can be described thus: ATG_RXRa_TRANS: Attagene TRANS-FACTORIAL HepG2 Assay for human Retinoid X Receptor alpha (RXRa) (AID 2283012). The method, boiled down: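 TRANS format reporting activity of exogenous RXRa-Gal4 chimera in transiently transfected HepG2, 24 h exposure. Reporter transcripts quantified by RT-PCR with capillary electrophoresis, with gain of signal scored relative to DMSO.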
Retinoic acid receptor RXR-alpha (Homo sapiens), sequence (P19793 whole entry, looked up, the tested form may be a part): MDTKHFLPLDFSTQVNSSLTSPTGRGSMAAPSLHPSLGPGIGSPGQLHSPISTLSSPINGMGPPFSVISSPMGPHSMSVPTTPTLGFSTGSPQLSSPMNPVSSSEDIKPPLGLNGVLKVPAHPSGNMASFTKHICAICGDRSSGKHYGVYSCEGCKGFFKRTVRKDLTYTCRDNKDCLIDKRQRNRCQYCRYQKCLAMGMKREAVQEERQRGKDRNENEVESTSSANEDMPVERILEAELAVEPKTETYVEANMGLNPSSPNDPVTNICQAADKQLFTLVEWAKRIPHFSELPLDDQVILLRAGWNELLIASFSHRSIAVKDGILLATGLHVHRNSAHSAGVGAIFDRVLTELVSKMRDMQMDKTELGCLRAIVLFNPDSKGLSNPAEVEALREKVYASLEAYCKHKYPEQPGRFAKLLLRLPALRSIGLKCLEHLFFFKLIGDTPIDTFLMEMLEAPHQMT

Experiment [5] concerns the target human Thyroid Receptor alpha (THRa1), THRA (gene 7067) (UniProt P10827). The experiment can be described thus: ATG_THRa1_TRANS: Attagene TRANS-FACTORIAL HepG2 Assay for human Thyroid Receptor alpha (THRa1) (AID 2283014). The method, boiled down: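 Measured here is mRNA from a GAL4-UAS reporter in transfected HepG2 cells carrying a Gal4-fused receptor, 24 h post-dose. DMSO served as negative control and baseline.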

For experiment [6], the target named is human Retinoic Acid Receptor beta (RARb), RARB (gene 5915) (UniProt P10826). Nature of the experiment: ATG_RARb_TRANS: Attagene TRANS-FACTORIAL HepG2 Assay for human Retinoic Acid Receptor beta (AID 2283004). The method, boiled down:
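Fluorescent capillary-electrophoresis detection of GAL4-UAS reporter mRNA defines the endpoint, with induction over DMSO-treated wells scored as activity. Transiently transfected human hepatoma HepG2 cells expressing exogenous NR–Gal4 proteins are exposed to test chemicals for 24 h.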

The target of experiment [7] is Peroxisome proliferator-activated receptor gamma (Homo sapiens) (UniProt P37231). The experiment can be described thus: ATG_PPARg_TRANS: Attagene TRANS-FACTORIAL HepG2 Assay for human Peroxisome Proliferator-activated Receptor-gamma (PPARg) (AID 2283007). The method, boiled down:
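HepG2 cells are transiently transfected with GAL4-UAS reporter units driven by chimeric NR-Gal4 fusions and dosed for 24 h. Reporter mRNA is quantified by RT-PCR, 6-FAM labelling, HpaI digestion and capillary electrophoresis. Induction is scored against DMSO.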

Experiment [8] deals with human RAR-related Orphan Receptor gamma (RORg), RORC (gene 6097) (UniProt P51449). Nature of the experiment: ATG_RORg_TRANS: Attagene TRANS-FACTORIAL HepG2 Assay for human RAR-related Orphan Receptor gamma (RORg) (AID 2283011). The method, boiled down: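 Chimeric RORg-Gal4 transactivation in transfected HepG2; 24 h exposure; RT-PCR/capillary electrophoresis readout of reporter mRNA, DMSO baseline.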
human RAR-related Orphan Receptor gamma (RORg), RORC (gene 6097), sequence (P51449 whole entry, looked up, the tested form may be a part): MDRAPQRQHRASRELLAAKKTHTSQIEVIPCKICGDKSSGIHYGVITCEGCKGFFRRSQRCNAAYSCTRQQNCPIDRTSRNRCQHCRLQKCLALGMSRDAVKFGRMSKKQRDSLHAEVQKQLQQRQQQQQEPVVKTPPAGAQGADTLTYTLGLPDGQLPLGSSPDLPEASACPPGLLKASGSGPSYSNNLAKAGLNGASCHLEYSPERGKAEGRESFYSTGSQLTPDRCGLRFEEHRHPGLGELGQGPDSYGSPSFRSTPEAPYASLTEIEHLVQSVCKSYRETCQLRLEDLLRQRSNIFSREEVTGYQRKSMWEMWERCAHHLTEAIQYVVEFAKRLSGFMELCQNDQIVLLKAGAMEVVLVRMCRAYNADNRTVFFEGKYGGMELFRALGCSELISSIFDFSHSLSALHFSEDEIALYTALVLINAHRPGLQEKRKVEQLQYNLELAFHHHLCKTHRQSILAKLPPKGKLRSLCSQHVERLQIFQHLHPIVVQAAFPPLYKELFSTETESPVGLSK

Experiment [9] has as its target human Retinoid X Receptor beta (RXRb), RXRB (gene 6257) (UniProt P28702). Nature of the experiment: ATG_RXRb_TRANS: Attagene TRANS-FACTORIAL HepG2 Assay for human Retinoid X Receptor beta (RXRb) (AID 2283013). The method, boiled down: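 Readout is reporter transcript induction after 24 h dosing. It is measured by RT-PCR of total RNA followed by fluorescent capillary electrophoresis. HepG2 liver cells carry transfected multiple reporter units driven by an exogenous RXRb-Gal4 fusion; activity is relative to DMSO.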

In experiment [10] the target is Nuclear receptor subfamily 1 group I member 2 (Homo sapiens) (UniProt O75469). Nature of the experiment: ATG_PXR_TRANS: Attagene TRANS-FACTORIAL HepG2 Assay for human Pregnane X Receptor (PXR) (AID 2283008). The method, boiled down: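 Transient HepG2 transfectants carrying multiplexed reporter transcription units; PXR activity read through a Gal4 chimera. 24 h exposure. RT-PCR/CE fluorescence; upward curve fit referenced to DMSO.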
Nuclear receptor subfamily 1 group I member 2 (Homo sapiens), sequence (O75469 whole entry, looked up, the tested form may be a part): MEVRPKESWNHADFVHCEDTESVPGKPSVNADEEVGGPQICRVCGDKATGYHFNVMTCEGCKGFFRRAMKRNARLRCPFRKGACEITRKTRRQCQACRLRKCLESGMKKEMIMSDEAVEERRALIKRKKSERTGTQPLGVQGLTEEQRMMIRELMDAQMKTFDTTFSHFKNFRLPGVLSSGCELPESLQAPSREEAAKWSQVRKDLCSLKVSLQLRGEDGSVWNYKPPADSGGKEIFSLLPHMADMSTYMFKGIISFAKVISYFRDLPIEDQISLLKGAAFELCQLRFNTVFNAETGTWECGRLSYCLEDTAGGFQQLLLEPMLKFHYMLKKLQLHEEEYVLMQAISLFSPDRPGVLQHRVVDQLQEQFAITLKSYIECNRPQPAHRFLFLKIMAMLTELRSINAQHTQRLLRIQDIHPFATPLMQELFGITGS

human Thyroid Receptor alpha (THRa1), THRA (gene 7067), sequence (P10827 whole entry, looked up, the tested form may be a part): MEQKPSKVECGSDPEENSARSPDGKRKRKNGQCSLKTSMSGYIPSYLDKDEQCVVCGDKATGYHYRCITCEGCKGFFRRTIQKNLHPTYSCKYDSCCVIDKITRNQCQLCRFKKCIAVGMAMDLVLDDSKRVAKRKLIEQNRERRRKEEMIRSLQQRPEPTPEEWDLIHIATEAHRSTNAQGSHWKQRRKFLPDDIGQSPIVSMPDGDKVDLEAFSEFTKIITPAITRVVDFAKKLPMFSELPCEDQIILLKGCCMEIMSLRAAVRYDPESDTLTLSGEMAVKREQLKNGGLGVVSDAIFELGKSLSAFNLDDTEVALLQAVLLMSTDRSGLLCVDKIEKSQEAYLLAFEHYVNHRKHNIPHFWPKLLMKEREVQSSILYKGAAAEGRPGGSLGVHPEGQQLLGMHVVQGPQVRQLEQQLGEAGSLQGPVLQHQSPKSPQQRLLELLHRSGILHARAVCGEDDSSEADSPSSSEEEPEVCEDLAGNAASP
Retinoic acid receptor alpha (Homo sapiens), sequence (P10276 whole entry, looked up, the tested form may be a part): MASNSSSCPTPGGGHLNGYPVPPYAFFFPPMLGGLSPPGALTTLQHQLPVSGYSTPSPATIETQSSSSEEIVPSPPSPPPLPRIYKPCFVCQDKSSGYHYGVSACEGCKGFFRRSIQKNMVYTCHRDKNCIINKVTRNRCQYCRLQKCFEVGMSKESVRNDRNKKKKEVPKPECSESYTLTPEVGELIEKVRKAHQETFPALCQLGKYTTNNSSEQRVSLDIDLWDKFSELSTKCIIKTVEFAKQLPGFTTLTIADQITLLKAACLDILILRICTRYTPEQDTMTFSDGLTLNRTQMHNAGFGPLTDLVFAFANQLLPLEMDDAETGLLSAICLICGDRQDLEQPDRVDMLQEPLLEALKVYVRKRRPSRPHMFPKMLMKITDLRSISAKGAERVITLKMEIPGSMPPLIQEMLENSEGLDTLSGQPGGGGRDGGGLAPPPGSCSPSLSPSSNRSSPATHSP
Peroxisome proliferator-activated receptor gamma (Homo sapiens), sequence (P37231 whole entry, looked up, the tested form may be a part): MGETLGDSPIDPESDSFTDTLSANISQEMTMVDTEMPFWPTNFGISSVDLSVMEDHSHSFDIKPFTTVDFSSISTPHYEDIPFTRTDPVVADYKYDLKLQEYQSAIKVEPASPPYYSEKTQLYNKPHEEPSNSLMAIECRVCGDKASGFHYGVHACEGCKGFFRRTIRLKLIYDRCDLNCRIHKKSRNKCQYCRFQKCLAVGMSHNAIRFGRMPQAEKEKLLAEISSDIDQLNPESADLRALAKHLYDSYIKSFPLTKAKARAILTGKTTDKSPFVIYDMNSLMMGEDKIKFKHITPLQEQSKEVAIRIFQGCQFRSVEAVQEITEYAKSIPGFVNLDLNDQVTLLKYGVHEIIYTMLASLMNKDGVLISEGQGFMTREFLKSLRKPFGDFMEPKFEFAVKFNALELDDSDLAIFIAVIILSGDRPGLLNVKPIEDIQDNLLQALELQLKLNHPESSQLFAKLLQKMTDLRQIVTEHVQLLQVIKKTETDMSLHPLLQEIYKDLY
human Retinoid X Receptor beta (RXRb), RXRB (gene 6257), sequence (P28702 whole entry, looked up, the tested form may be a part): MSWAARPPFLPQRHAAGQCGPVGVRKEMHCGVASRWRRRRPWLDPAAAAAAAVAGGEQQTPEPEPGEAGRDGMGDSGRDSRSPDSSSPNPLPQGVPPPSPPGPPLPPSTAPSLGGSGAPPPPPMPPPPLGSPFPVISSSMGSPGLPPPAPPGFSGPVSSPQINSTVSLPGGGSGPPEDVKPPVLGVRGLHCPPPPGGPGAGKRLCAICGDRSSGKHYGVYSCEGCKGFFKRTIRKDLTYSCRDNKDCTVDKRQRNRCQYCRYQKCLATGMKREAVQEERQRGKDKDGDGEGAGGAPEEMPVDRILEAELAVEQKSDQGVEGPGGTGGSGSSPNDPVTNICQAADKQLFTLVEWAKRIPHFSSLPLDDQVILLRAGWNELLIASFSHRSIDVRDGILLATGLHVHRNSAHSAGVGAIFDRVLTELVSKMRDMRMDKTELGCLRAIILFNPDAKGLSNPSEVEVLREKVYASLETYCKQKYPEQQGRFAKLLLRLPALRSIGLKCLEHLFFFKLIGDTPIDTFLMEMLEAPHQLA
human Retinoic Acid Receptor beta (RARb), RARB (gene 5915), sequence (P10826 whole entry, looked up, the tested form may be a part): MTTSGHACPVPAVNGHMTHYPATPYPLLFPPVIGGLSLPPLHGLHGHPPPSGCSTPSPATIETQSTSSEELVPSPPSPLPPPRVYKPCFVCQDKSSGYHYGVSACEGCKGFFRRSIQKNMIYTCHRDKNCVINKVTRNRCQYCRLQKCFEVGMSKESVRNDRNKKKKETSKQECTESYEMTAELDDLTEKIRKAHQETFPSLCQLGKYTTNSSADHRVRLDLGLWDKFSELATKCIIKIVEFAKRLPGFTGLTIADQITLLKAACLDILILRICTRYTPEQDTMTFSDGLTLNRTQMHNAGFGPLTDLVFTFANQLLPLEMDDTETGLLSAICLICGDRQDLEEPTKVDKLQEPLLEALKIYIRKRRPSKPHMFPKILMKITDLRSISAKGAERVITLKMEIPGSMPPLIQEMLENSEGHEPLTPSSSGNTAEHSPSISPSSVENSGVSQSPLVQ

Regarding `O=C1OC(c2ccc(O)cc2)(c2ccc(O)cc2)c2ccccc21`, the outcome in [1], in [2], in [4] and in experiment [5] was inactive. The AC50 in [3] was 15 µM (active).

Consider `O=C(O)CC(O)(CC(=O)O)C(=O)O`, for which the outcome in experiment [1] and in experiment [3] was inactive.

With `O=C(Oc1ccccc1)c1cccc(C(=O)Oc2ccccc2)c1`, the result in experiment [1], in [6], in experiment [8] and in experiment [5] was inactive. For the same compound, the AC50 in experiment [3] was 15.2 µM (active); in [7], 60.4 µM (active).

As to `CC(=O)OC1CC(C)OC(C)O1` (stereo not given), the result in experiment [1], in experiment [6], in experiment [3], in [7], in experiment [8] and in experiment [4] was inactive. Also, in experiment [9], the compound was called inactive.

Turning to `CC(C)c1cccc(C(C)C)c1`, the result in experiment [1], in experiment [6], in [3] and in experiment [4] was inactive. In addition, in experiment [9], the AC50 is 100 µM (active).

In the case of `O=[Si]=O`, the outcome in experiment [1], in experiment [6], in experiment [2], in experiment [3], in experiment [7] and in experiment [10] was inactive. For the same compound, the result in experiment [4], in experiment [9] and in experiment [5] was inactive.

For `NC=O`, the outcome in [1], in experiment [6], in experiment [2], in experiment [3], in [9] and in [5] was inactive.

With `CC(C)c1cccc(C(C)C)c1NC(=O)NS(=O)(=O)c1cc(C(C)(C)O)co1`, the outcome in [1], in experiment [6], in experiment [3] and in [8] was inactive. For the same compound, the AC50 in [10] is 9.03 µM (active).

With `CC(N)=O`, the result in [1], in experiment [3], in [7], in [8], in [4] and in [5] was inactive.

As for `CCCCCCCCCC[N+](C)(C)[O-]`, the result in [1], in [3], in experiment [7], in [4] and in experiment [9] was inactive.

Take `CCCCCCCCCCCCCCOS(=O)(=O)O`: the result in [1], in [4] and in experiment [9] was inactive. For the same compound, the concentration at half-maximal activity (AC50) in [3] is 30.1 µM (active); in experiment [7] it was 11.1 µM (active).

`COc1ccc(C(=O)Nc2nc3ccccc3c(NCc3ccccc3)c2C#N)cc1`: the outcome in experiment [1], in [8], in experiment [4] and in experiment [9] was inactive. Further, the AC50 in experiment [3] was 9.43 µM (active); in experiment [7] it was 1.45 µM (active); in experiment [10], 0.585 µM (active).

As to `O=C(N[C@@H](c1ccccc1)[C@@H]1CCCCN1)c1cccc(C(F)(F)F)c1Cl`, the outcome in experiment [1] and in experiment [7] was inactive. The AC50 in experiment [3] is 27.6 µM (active); in experiment [10], 5.4 µM (active).

On to `NC(=Nc1ccccc1)Nc1ccccc1`, for which the outcome in experiment [1], in experiment [3], in [7], in experiment [4] and in [9] was inactive.

Take `C#CC(O)C(CC)CCCC` (stereo not given): the outcome in experiment [1], in experiment [3] and in experiment [9] was inactive. Also, the concentration at half-maximal activity (AC50) in [7] was 59.2 µM (active); in [10] it was 25.5 µM (active).

`O=C1CCCCC1`: the result in experiment [1], in [3], in [7], in experiment [8], in [4] and in [9] was inactive. Further, the AC50 in experiment [5] is 48.4 µM (active).

In the case of `Cc1ccc(C(C)(C)C)c(O)c1`, the values for the concentration at half-maximal activity (AC50) in experiment [1], in experiment [10] and in experiment [9] were 31.1 µM (active), 47.2 µM (active) and 23.3 µM (active), respectively. Besides, the outcome in experiment [3], in experiment [7] and in [4] was inactive.

For `CCc1nc(N)nc(N)c1-c1ccc(Cl)cc1`, the outcome in experiment [1], in experiment [3], in experiment [7], in experiment [10], in [4] and in experiment [9] was inactive.

With `Cc1cn([C@H]2C=C[C@@H](CO)O2)c(=O)[nH]c1=O`, the result in [1], in [3], in experiment [7] and in experiment [8] was inactive.

`CC1=C(C)S(=O)(=O)CCS1(=O)=O`: the result in experiment [1], in experiment [3], in [8] and in experiment [5] was inactive. For the same compound, the half-maximal activity concentration (AC50) in experiment [7] was 77.8 µM (active).

On to `Cn1cnc2c1c(=O)[nH]c(=O)n2C`, for which the outcome in [1], in experiment [3], in experiment [7], in [8] and in [4] was inactive.

The term AC50 denotes the midpoint of the concentration-response curve, whichever way the signal moves.
